Screening data: PubChem BioAssay, The Scripps Research Institute Molecular Screening Center
S1P2 antag – human S1P2 receptor antagonists, primary screen, cell-based; Sphingosine 1-phosphate receptor 2 (Homo sapiens), O95136; cell-based S1P2 antagonist assay, inhibition at 5 uM; inhibition, % at 5 µM; actives 0.21% (n = 97,000); in the data active means inhibition above about 45%;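 further: CRE beta-lactamase reporter cells expressing human S1P2 stimulated with S1P; 0% = agonist at EC80 alone and 100% = agonist plus reference antagonist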
Target sequence (O95136 whole entry, looked up): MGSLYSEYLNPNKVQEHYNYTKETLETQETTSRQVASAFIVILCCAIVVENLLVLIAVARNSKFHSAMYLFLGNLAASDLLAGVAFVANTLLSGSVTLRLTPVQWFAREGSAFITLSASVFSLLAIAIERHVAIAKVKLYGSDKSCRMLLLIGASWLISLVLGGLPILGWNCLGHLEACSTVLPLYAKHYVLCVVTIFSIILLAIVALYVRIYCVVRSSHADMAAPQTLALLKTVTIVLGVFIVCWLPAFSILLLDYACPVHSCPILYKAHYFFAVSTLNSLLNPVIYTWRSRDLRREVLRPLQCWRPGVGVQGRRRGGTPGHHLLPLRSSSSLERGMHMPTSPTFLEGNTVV
GALR2 agonist – GALR2 receptor agonists, primary screen, cell-based | Galanin receptor type 2 (Homo sapiens), O43603 | GALR2-expressing cells, agonist activation read-out | activation, % (concentration not given with the values) | actives 0.48% (n = 140,000); in the data active means activation above about 5%, passing the limit was not always enough;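 further: 0% = vehicle buffer wells and 100% = reference agonist at full effect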
GALR2 blocker – GALR2 antagonists in receptor-expressing cells, primary screen. Galanin receptor type 2 (Homo sapiens), O43603. antagonist mode. inhibition, % at 4 µM. actives 0.39% (n = 140,000). AID 828, 2007; in the data active means inhibition above about 27%;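 further: cells stimulated with galanin 1-16 at roughly its EC80; 0% = agonist challenge control and 100% = basal control without agonist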
S1P2 ag – S1P2 receptor agonists, primary screen, cell-based. S1P2-expressing cell line, agonist reporter read-out. Sphingosine 1-phosphate receptor 2 (Homo sapiens), O95136. actives 0.46% (n = 97,000). AID 729, 2007. activation, % at 4.5 µM; in the data active means activation above about 16%;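 further: 0% = vehicle low control and 100% = maximal reference agonist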
GALR2 agon conf – GALR2 agonists, retest of hits, confirmation, cell-based. actives 10% (n = 460). activation, % at 5.6 µM. AID 864, 2007. GALR2-expressing cells, agonist activation. shares compounds with GALR2 agonist; in the data active means activation above about 8.4%;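 further: 0% = buffer-only vehicle wells and 100% = full reference agonist response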
BLA activ ctr – activators of NFAT-driven beta-lactamase reporter, confirmation, counter-screen for GALR2 agonist project, CHO NFAT-bla cells, FRET readout; shares compounds with GALR2 agonist; beta-lactamase FRET activation; activation, % at 5.6 µM; actives 10% (n = 460);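 active means activation above the screen-wide mean activation plus 3 SD, cut at about 8% in these data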;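 further: 0% = DMSO with PBS wells and 100% = thapsigargin positive control wells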
Numbers without * were called inactive; · = no result shown. The list is not random: actives were taken first. Their share in the collection is about 1.1%.

SMILES | S1P2 antag | GALR2 agonist | GALR2 blocker | S1P2 ag | GALR2 agon conf | BLA activ ctr
CC1=C(C(=O)N2CCOCC2)C(c2ccc(C)cc2)NC(=S)N1 (stereo not drawn) | · | -1 | -4 | · | · | ·
COc1ccc(Cn2c(SCc3ccccc3C)nc3cc(OC)c(OC)cc3c2=N)cc1 | 6 | 9.1* | -8 | -6 | 8.8* | 6
CCN(CC)CCNC(=O)c1ccc(N2CCCCC2)c(NS(=O)(=O)c2ccc(C)cc2)c1 | 14 | 19* | -10 | -4 | 0 | -1
Cn1c(=O)[nH]c(=O)c2c1nc(N1CCCCCC1)n2CCCSc1nnnn1-c1ccccc1 | · | 2 | -18 | · | · | ·
COc1ccc2oc(=O)c(-c3ccccc3C(=O)N3CCOCC3)cc2c1 | · | -1 | 2 | · | · | ·
Cc1c(C(=O)N2CCc3ccccc3C2)oc2ccc(S(=O)(=O)N3CC(C)CC(C)C3)cc12 (stereo not drawn) | · | 0 | -10 | · | · | ·
Cc1ccc(OCCn2c(C)c(/C=N/n3cnnc3)c3ccccc32)cc1 | -28 | 9.1* | -7 | 6 | 4 | -2
CCCN1C(=O)/C(=C2\SC(N3CCCCC3)=NC2=O)c2ccccc21 | -26 | 59* | 2 | -5 | 1 | 0
COc1ccc(NS(=O)(=O)c2ccc(S(=O)(=O)N3CCCC3)cc2)cc1 | -2 | 15* | -12 | -3 | -1 | 0
CC(C)(C)C(=O)Nc1nc(C2CCCN2S(=O)(=O)c2ccc(Cl)cc2)cs1 (stereo not drawn) | -2 | -2 | -2 | -6 | · | ·
Cc1cc(C)c2nc(NNC(=O)c3ccc(S(=O)(=O)N4CCCC(C)C4)cc3)sc2c1 (stereo not drawn) | · | 18* | 16 | · | 8.2* | -2
CCCCC(=O)Nc1cccc(NC(=O)c2ccc(Br)o2)c1 | 11 | 9 | 6 | -2 | -1 | -2
O=C(Nc1ccccn1)c1ccc(Br)c(S(=O)(=O)N2CCCCC2)c1 | · | -1 | 12 | · | · | ·
C=CCn1c(=N)n(CC(=O)c2ccc(Br)s2)c2ccccc21 | · | 1 | 21 | · | · | ·
CCOc1ccc2nc(NC(=O)c3ccc(OCC4CCCO4)cc3)sc2c1 (stereo not drawn) | · | -1 | -8 | · | · | ·
OCCSc1ncnc2c1oc1ccccc12 | -2 | -1 | -1 | -2 | · | ·
COCCCNCCCCSc1ccc(Cl)cc1 | · | 0 | -2 | · | · | ·
COC(=O)c1cn(NC(=O)c2cccc(F)c2)c(=O)c2ccccc12 | 2 | 18* | 2 | -3 | -1 | -1
CCCNC(=O)c1c(N)n(-c2cccc(OC)c2)c2nc3ccccc3nc12 | -29 | 18* | -5 | 21* | · | ·
COc1ccc(-c2nnc(-c3ccc(OCC(C)C)cc3)o2)cc1 | 0 | 14* | -4 | -3 | -1 | -2
Fc1ccc(NCc2cccnc2)cc1 | -22 | 36* | -14 | 4 | -1 | -1
COc1ccc(C2Nc3ccccc3C(=O)N2c2ccc(F)cc2)cc1CSc1ccccn1 (stereo not drawn) | · | 6.4* | 0 | · | · | ·
CC1(C)C=C(c2ccc(C=O)s2)CC(C)(C)N1C=O | · | 14* | 3 | · | -1 | 0
N#C/C(=C/c1ccc(N2CCOCC2)o1)c1ccc(Br)cc1 | 20 | -1 | 19 | -13 | · | ·
CC(=O)N1N=C(c2ccc(C)cc2)OC1c1ccc(C)cc1 (stereo not drawn) | -6 | 77* | -8 | -3 | -1 | 0
SMILES | S1P2 antag | GALR2 agonist | GALR2 blocker | S1P2 ag | GALR2 agon conf | BLA activ ctr
COc1ccc(-c2cc(C(=O)Nc3c(Cl)cc(Cl)cc3Cl)c3ccccc3n2)cc1OC | · | 4.9* | 0 | · | · | ·
COc1ccccc1[C@@H]1C(c2cccc(Cl)c2)=NN(c2ccc(Br)cc2)[C@H]1C(=O)N1CCOC1=O | · | 18* | -4 | · | 23* | 46*
CC(=O)c1c(C)[nH]c(C(=O)OCC(=O)Nc2cc(Cl)ccc2[N+](=O)[O-])c1C | · | -1 | 25 | · | · | ·
O=C(Cc1cc(=O)oc2cc(O)ccc12)NCC1CCC(C(=O)O)CC1 (stereo not drawn) | -4 | 9 | 0 | 4 | 1 | 3
O=C(CC1Nc2ccccc2NC1=O)Nc1cc(Cl)cc(Cl)c1 (stereo not drawn) | -1 | 13* | -1 | 16 | 12* | 9.9*
CCN(CC(=O)Nc1ccc2c(c1)OCCO2)c1nc(-c2cccnc2)nc2ccccc12 | 16 | 0 | 1 | -2 | · | ·
CCSc1ncc(C#N)c(N)n1 | -4 | 10 | -19 | 0 | -1 | -3
CCN(CC)S(=O)(=O)c1ccc(N/N=C/c2ccc(OC)c(OC)c2OC)nc1 | · | -1 | 1 | · | · | ·
Cc1cccc(S(=O)(=O)c2c(N)n(/N=C/c3ccco3)c3nc4ccccc4nc23)c1 | 15 | 54* | 0 | -9 | 0 | -1
O=C(CSc1ccc2nnc(-c3cccc(F)c3)n2n1)N1CCCc2ccccc21 | · | 9.1* | 2 | · | 9.7* | 8
N#Cc1c(C(F)(F)F)cc(-c2cccc(Cl)c2)[nH]c1=O | 20 | -1 | -2 | 2 | · | ·
N#CC1(c2ccc(NC(=O)c3ccccc3F)cc2)CCCC1 | · | -1 | 5 | · | · | ·
CC1=CC(C)(C)N(C(=O)CSc2nnc(C)s2)c2ccc(C)cc21 | -10 | -1 | 2 | -2 | · | ·
CCc1cc(=O)oc2c(CN3CCN(C)CC3)c(O)c(Cl)cc12 | -39 | 12* | -22 | 11 | 1 | 3
C=CCn1c(COc2ccccc2F)nnc1SCC(=O)c1c[nH]c2ccccc12 | · | 0 | 7 | · | · | ·
CCN(CC)S(=O)(=O)c1ccc(S(=O)(=O)N(CC(=O)Nc2ccccc2)Cc2ccco2)cc1 | 2 | -4 | 11 | -8 | · | ·
COc1cccc(NC(=O)C2CCCN2C(=O)Nc2cccc(F)c2)c1 (stereo not drawn) | 31 | -4 | -5 | -13 | · | ·
COc1ccccc1C1CN(c2ccccc2)N=C1c1cccs1 (stereo not drawn) | -32 | 61* | -2 | 33* | · | ·
Cc1ccc(C)c(C(=O)COC(=O)c2cc([N+](=O)[O-])ccc2NCCO)c1 | · | 1 | -9 | · | · | ·
CCn1c(=O)cc(OCC(=O)Nc2cccnc2)c2ccccc21 | -9 | -1 | 2 | -1 | · | ·
c1ccc(NCc2cccnc2)cc1 | 7 | -2 | 16 | -6 | · | ·
Cc1cccc(C(=O)N2CCC(Cc3ccccc3)CC2)c1[N+](=O)[O-] | · | 0 | 2 | · | · | ·
COc1ccc(CCNC(=O)CC2SC(=NCCC(C)C)NC2=O)cc1OC (stereo not drawn) | · | 0 | 0 | · | · | ·
CN(C)c1ccc(/C=C2/SC(=O)N(CCN=C3NS(=O)(=O)c4ccccc43)C2=O)cc1 | · | 13* | 8 | · | 5 | -2
Cn1c(=O)[nH]c(=O)c2c1nc(N(CCO)Cc1ccccc1)n2CCCc1ccccc1 | -22 | -1 | -12 | -1 | · | ·
Cc1cc2c3c(c1)C(C)(c1ccccc1)CC(C)(C)N3C(=O)C21C(C#N)=C(N)OC2=C1C(=O)CC(C)(C)C2 (stereo not drawn) | -14 | 18* | -26 | 1 | 8 | 15*
COCCCNC(=O)c1c(N)n(-c2cccc(S(N)(=O)=O)c2)c2nc3ccccc3nc12 | -15 | 3 | 0 | 11 | · | ·
